What all share (assay): DAPPL (digital affinity profiling via proximity ligation, sequencing); 10 mM Tris-HCl pH 7.5, 50 mM NaCl, 1 mM DTT, 4% glycerol, room temperature, 30 min; GST-TFs on glutathione beads, 16-mer random dsDNA library, 0.1% formaldehyde crosslink after washing; high values mean tight binding
Experiment [1] deals with T1, FEV (Homo sapiens, UniProt Q99581 1-238).
T1 sequence: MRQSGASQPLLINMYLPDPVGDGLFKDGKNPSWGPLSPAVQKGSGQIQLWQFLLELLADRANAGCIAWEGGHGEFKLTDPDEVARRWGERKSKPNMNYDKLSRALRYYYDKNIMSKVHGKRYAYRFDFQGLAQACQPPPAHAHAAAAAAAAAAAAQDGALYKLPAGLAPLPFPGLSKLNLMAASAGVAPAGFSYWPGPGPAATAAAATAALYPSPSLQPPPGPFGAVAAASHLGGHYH
The conditions noted are these: protein: recombinant; tags: N-terminal GST; dsDNA, one strand shown. Put shortly:
(§1)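 Pools were built from human transcription factors expressed in yeast as GST fusions, captured on glutathione beads and DNA-barcoded, along with a tag-only sample. Incubation with 200 nmole of a 16-mer random double-stranded DNA library lasted 30 min at room temperature in Tris/NaCl/DTT/glycerol buffer, and was followed by washing, 0.1% formaldehyde crosslinking, proximity ligation, PCR amplification and Illumina NextSeq500 sequencing. Binding signal is the quotient of each hexamer's read frequency for a factor and its frequency for the tag-only sample.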

The target in experiment [2] is ETV5 (Homo sapiens, UniProt P41161 1-510). The note with it: protein: recombinant; tags: N-terminal GST; dsDNA, one strand shown. Summed up: as §1
Sequence of ETV5 (P41161 whole entry): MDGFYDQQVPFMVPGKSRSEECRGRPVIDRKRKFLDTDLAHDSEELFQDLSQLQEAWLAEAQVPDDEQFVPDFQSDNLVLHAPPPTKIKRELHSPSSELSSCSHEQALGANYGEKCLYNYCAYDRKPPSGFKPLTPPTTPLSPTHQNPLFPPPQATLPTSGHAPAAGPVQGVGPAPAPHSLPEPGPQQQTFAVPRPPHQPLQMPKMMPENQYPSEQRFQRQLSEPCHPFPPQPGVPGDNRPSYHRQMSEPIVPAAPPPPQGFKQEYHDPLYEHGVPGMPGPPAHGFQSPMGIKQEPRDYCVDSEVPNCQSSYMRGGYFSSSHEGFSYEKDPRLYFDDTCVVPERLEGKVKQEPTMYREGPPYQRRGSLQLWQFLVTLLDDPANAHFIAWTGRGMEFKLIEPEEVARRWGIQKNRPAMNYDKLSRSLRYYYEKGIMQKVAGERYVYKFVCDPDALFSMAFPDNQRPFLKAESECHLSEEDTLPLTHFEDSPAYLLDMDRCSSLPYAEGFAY
In experiment [3] the target is HSF1 (Homo sapiens, UniProt Q00613 1-529). The note with it: protein: recombinant; tags: N-terminal GST; chain copies: 3; dsDNA, one strand shown. Put shortly: as §1
Sequence of HSF1 (Q00613 whole entry): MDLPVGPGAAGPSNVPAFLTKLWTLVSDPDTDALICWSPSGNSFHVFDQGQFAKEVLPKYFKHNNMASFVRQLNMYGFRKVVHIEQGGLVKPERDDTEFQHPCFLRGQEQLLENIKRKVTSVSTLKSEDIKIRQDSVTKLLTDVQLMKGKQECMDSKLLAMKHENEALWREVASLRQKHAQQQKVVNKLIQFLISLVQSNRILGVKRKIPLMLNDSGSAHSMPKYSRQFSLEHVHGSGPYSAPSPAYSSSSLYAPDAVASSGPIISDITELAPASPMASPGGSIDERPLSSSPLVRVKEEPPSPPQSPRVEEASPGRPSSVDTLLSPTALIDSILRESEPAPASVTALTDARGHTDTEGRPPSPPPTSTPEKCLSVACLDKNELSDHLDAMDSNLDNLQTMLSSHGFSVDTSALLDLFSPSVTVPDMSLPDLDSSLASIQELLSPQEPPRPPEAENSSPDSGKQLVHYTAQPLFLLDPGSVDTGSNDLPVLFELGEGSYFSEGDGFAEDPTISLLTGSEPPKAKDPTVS
Experiment [4] addresses T2, SPIC (Homo sapiens, UniProt Q8N5J4 1-248).
T2 sequence: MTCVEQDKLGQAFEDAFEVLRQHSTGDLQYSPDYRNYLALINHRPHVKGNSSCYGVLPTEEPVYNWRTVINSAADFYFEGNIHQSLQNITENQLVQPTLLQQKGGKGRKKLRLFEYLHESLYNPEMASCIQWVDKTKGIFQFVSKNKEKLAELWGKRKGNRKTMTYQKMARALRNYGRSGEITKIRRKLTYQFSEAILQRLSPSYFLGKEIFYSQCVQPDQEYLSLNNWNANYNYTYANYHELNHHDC
The note with it: protein: recombinant; tags: N-terminal GST; dsDNA, one strand shown. Put shortly:
as §1

Experiment [5] concerns the target ELF4 (Homo sapiens, UniProt Q99607 1-663). The note with it: protein: recombinant; tags: N-terminal GST; dsDNA, one strand shown. Summed up: as §1
Experiment [6] concerns the target T3, ELK4 (Homo sapiens, UniProt P28324-2 1-405).
T3 sequence: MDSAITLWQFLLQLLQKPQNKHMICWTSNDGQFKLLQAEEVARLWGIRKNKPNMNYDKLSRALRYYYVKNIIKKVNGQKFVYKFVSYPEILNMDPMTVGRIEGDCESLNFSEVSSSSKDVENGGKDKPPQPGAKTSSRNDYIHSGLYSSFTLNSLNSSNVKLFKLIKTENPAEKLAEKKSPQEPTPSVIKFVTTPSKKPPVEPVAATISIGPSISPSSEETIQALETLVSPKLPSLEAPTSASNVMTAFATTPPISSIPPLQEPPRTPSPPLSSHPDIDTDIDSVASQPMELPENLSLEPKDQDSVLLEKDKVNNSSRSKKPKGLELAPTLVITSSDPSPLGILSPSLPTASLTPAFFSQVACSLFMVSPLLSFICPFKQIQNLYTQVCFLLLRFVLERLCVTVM
The note with it: protein: recombinant; tags: N-terminal GST; dsDNA, one strand shown. Put shortly: as §1

The target of experiment [7] is T4, ETV2 (Homo sapiens, UniProt O00321 1-342).
T4 sequence: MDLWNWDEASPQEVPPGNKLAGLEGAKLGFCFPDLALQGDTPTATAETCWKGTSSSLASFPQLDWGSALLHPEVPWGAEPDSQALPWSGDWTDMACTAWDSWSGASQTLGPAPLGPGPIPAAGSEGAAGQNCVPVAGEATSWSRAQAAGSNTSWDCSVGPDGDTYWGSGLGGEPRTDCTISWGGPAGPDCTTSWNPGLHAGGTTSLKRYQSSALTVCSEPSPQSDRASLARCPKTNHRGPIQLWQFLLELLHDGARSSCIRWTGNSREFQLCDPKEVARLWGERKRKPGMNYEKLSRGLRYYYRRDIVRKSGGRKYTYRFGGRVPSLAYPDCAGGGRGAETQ
The note with it: protein: recombinant; tags: N-terminal GST; dsDNA, one strand shown. Summed up:
as §1

In experiment [8] the target is T5, ELF3 (Homo sapiens, UniProt P78545 1-371).
T5 sequence: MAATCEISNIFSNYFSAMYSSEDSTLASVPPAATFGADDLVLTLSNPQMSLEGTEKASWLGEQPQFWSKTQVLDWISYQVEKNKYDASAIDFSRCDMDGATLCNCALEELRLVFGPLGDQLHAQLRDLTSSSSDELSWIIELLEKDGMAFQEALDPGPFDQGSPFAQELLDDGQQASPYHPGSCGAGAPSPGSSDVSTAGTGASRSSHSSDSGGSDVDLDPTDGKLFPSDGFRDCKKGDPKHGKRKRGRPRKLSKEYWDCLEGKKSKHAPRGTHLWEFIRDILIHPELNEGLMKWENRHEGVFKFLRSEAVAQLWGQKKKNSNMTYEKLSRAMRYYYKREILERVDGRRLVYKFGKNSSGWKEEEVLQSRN
The note with it: protein: recombinant; tags: N-terminal GST; dsDNA, one strand shown. Summed up: as §1

The target in experiment [9] is CRX (Homo sapiens, UniProt O43186 1-299). The conditions noted are these: protein: recombinant; tags: N-terminal GST; dsDNA, one strand shown. Put shortly:
as §1

Experiment [10] concerns the target ETV1 (Homo sapiens, UniProt P50549 1-477). The note with it: protein: recombinant; tags: N-terminal GST; dsDNA, one strand shown. Put shortly:
as §1

Experiment [11] has as its target T6, ERF (Homo sapiens, UniProt P50548 1-548).
T6 sequence: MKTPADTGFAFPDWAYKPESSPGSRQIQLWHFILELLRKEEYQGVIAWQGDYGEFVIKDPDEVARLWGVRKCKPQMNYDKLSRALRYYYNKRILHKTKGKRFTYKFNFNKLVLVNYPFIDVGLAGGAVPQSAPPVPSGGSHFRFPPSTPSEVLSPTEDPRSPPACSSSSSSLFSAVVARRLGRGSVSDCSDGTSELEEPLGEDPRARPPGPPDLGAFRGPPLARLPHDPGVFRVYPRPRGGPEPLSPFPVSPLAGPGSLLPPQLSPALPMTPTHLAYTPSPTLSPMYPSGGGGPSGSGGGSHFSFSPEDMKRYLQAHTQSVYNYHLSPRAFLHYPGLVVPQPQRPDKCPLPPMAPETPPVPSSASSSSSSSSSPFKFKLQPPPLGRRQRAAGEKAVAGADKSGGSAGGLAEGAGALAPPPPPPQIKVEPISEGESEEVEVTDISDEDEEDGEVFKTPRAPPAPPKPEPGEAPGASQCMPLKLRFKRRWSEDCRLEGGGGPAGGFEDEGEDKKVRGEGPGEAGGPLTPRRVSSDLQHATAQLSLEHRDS
The note with it: protein: recombinant; tags: N-terminal GST; dsDNA, one strand shown. Summed up:
as §1

Experiment [12] addresses T7, ETV3L (Homo sapiens, UniProt Q6ZN32 1-361).
T7 sequence: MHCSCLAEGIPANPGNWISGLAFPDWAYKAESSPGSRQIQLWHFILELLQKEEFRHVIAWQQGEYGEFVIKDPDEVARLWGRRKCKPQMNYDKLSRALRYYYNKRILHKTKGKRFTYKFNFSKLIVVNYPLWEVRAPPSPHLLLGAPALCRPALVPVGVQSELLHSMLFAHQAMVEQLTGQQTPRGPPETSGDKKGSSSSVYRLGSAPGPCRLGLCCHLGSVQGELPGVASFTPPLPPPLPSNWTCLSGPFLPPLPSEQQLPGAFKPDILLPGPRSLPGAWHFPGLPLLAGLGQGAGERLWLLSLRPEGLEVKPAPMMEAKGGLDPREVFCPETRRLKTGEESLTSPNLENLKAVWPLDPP
The note with it: protein: recombinant; tags: N-terminal GST; dsDNA, one strand shown. Summed up:
as §1

In experiment [13] the target is T8, ETS2 (Homo sapiens, UniProt P15036 1-469).
T8 sequence: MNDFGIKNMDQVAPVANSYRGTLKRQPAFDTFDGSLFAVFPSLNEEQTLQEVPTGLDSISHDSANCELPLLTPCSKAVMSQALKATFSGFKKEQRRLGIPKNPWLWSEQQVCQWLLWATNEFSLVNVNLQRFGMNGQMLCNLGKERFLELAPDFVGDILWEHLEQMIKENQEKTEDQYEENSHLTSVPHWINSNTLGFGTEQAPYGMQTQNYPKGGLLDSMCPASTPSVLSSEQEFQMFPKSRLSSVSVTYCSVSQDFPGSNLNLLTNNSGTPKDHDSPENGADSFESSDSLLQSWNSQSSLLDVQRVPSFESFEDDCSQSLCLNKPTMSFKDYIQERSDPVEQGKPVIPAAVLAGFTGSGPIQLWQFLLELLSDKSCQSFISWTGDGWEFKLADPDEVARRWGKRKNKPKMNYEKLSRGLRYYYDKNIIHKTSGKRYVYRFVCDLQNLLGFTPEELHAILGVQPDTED
The conditions noted are these: protein: recombinant; tags: N-terminal GST; dsDNA, one strand shown. Summed up:
as §1

The target in experiment [14] is T9, SPDEF (Homo sapiens, UniProt O95238 1-335).
T9 sequence: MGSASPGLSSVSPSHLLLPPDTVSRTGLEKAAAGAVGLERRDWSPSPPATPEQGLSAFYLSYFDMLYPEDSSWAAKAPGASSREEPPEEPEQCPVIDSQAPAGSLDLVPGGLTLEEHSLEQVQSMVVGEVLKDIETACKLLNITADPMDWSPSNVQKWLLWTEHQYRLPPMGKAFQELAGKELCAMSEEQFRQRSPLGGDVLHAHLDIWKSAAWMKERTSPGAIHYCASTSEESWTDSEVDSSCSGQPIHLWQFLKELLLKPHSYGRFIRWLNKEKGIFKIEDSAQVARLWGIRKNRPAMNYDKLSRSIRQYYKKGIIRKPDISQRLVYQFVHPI
The note with it: protein: recombinant; tags: N-terminal GST; dsDNA, one strand shown. Put shortly: as §1

The target in experiment [15] is T10, ETV7 (Homo sapiens, UniProt Q9Y603 1-341).
T10 sequence: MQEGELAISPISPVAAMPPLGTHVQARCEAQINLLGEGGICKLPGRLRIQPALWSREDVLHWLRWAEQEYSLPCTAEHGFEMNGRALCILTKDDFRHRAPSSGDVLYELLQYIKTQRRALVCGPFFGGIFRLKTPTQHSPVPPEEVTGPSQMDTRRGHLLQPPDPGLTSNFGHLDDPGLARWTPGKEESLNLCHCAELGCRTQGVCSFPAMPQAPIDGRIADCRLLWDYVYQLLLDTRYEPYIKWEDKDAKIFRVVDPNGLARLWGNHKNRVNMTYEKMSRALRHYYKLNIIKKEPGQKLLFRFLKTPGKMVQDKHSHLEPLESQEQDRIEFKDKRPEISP
The conditions noted are these: protein: recombinant; tags: N-terminal GST; dsDNA, one strand shown. Put shortly:
as §1

Experiment [16] has as its target T11, ELF5 (Homo sapiens, UniProt Q9UKW6-2 1-255).
T11 sequence: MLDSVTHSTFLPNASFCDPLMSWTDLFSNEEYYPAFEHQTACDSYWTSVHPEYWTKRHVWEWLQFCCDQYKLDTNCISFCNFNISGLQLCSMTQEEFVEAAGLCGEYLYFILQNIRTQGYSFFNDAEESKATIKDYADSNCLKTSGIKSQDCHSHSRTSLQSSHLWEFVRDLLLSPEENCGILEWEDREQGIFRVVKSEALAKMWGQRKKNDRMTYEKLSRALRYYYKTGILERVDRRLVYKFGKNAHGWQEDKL
The conditions noted are these: protein: recombinant; tags: N-terminal GST; dsDNA, one strand shown. Put shortly:
as §1

Experiment [17] has as its target T12, ETV3 (Homo sapiens, UniProt P41162-2 1-143).
T12 sequence: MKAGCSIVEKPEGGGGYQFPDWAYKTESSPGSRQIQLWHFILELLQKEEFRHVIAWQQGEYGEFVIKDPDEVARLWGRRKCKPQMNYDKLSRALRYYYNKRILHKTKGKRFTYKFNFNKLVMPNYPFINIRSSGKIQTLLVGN
The note with it: protein: recombinant; tags: N-terminal GST; dsDNA, one strand shown. Put shortly: as §1

Experiment [18] concerns the target ETV6 (Homo sapiens, UniProt P41212 1-452). The conditions noted are these: protein: recombinant; tags: N-terminal GST; dsDNA, one strand shown. Put shortly: as §1

Sequence of CRX (O43186 whole entry): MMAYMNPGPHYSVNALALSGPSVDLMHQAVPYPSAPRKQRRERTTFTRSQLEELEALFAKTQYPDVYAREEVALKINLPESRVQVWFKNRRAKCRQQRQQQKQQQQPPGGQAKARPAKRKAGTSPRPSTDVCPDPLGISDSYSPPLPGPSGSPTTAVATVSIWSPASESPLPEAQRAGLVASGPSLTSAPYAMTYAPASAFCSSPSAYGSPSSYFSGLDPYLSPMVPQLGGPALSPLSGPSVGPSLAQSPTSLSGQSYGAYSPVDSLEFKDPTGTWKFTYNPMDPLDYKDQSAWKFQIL
Sequence of ELF4 (Q99607 whole entry): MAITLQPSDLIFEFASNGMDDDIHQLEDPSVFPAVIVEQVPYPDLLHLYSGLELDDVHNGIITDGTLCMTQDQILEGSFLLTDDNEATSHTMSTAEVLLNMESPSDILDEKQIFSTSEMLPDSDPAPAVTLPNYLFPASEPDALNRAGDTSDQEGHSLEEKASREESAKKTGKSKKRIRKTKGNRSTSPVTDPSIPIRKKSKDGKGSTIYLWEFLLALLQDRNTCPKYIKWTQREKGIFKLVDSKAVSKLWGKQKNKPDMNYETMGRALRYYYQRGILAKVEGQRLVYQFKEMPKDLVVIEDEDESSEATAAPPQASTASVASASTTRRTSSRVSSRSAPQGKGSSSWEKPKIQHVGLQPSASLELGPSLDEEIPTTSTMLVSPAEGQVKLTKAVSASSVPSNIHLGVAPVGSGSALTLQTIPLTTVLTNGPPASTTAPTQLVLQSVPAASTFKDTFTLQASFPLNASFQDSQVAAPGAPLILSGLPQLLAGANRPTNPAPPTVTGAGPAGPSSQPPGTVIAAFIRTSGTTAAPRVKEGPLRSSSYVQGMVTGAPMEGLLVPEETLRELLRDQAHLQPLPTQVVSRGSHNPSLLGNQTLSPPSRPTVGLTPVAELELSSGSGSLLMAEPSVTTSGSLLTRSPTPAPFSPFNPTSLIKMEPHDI
Sequence of ETV6 (P41212 whole entry): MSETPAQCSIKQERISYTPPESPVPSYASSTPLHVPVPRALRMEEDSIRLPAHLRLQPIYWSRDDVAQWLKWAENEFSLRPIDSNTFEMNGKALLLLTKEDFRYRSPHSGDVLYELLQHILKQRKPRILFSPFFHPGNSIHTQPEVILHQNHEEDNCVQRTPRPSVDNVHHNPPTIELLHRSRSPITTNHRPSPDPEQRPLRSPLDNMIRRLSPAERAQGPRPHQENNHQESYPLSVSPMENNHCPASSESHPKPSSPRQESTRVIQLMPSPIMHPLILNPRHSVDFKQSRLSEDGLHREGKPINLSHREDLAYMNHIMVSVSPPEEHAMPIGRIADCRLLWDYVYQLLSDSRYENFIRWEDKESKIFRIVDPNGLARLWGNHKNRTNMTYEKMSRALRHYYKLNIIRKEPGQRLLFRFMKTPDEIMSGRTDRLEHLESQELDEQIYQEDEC
Sequence of ETV1 (P50549 whole entry): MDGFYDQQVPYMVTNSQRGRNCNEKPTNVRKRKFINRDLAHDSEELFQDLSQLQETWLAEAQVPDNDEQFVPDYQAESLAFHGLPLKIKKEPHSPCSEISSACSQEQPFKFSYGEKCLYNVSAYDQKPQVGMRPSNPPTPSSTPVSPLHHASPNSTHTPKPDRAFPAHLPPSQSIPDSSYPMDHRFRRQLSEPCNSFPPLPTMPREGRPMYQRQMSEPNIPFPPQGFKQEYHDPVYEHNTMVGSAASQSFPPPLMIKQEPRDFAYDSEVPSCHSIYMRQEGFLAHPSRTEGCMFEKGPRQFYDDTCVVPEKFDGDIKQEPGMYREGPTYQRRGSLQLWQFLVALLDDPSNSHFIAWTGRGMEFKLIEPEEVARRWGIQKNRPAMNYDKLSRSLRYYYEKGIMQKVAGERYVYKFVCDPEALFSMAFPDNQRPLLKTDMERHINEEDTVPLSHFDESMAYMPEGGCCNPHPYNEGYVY

For the sequence AAGCCT, the binding signal is 1.2 fold enrichment (6-mer frequency, TF over GST control) in experiment [1]; 1.21 fold enrichment (6-mer frequency, TF over GST control) in [2]; 1.5 fold enrichment (6-mer frequency, TF over GST control) in experiment [3]; 1.26 fold enrichment (6-mer frequency, TF over GST control) in experiment [4]; 1.24 fold enrichment (6-mer frequency, TF over GST control) in [5]; 1.14 fold enrichment (6-mer frequency, TF over GST control) in experiment [6]. The binding signal in experiment [7] was 1.19 fold enrichment (6-mer frequency, TF over GST control); in experiment [8], 1.18 fold enrichment (6-mer frequency, TF over GST control); in [9], 1.97 fold enrichment (6-mer frequency, TF over GST control); in experiment [10], 1.18 fold enrichment (6-mer frequency, TF over GST control); in [11], 1.17 fold enrichment (6-mer frequency, TF over GST control); in experiment [12], 1.23 fold enrichment (6-mer frequency, TF over GST control). Further, the binding signal in [13] was 1.22 fold enrichment (6-mer frequency, TF over GST control); in experiment [14], 1.02 fold enrichment (6-mer frequency, TF over GST control); in [15], 1.3 fold enrichment (6-mer frequency, TF over GST control); in [16] it was 1.2 fold enrichment (6-mer frequency, TF over GST control); in [17], 1.3 fold enrichment (6-mer frequency, TF over GST control); in experiment [18], 1.23 fold enrichment (6-mer frequency, TF over GST control).
